# Test results reported in the supplement of paper PMC10849652.
# About 7,900 targets were measured; listed, in parts, are those with a hit and a random draw of the rest. About 0.6% of all pairs of compound and target were hits. Unmarked numbers belong to inactive results.
# Legend:
# Test in all cases: log2 fold change, soluble protein after heating vs DMSO (PISA); higher = thermal stabilisation; K562 cells, 10 uM, 30 min; active = over 0.2 and 3.5 SD of the protein, either way, in both replicates (recomputed)
# [1] = compound: CC1=C(C=C(C=C1)NC(=O)C2=CC(=CC=C2)C(C)(C)C#N)NC3=CC4=C(C=C3)N=CN(C4=O)C
# In short: (§1)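 Quantification of soluble protein used TMTpro 16plex LC-MS/MS, with channel sums equalised. Samples were the supernatant after 21,000xg for 90 min of pooled aliquots from K562 cells (2×10^6 cells/mL) treated with 10 μM compound for 30 min, heated for 3 min over 48°C-58°C, and extracted in PBS with 0.5% NP-40 at 4°C. Values, from duplicates, describe thermal stability against control samples on a log2 fold-change scale.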
# [2] = compound: CC1=C(C=C(C=C1)NC(=O)C2=CC(=CC=C2)N(C)C)NC(=O)C3=CC=C(C=C3)O
# In short: as §1
# [3] = compound: CC1=CC=C(C=C1)SC2=C3C=C(SC3=CN=C2)C(=O)N
# In short: as §1
# [4] = compound: CC1=NC(=CC=C1)C2=C(N=C(N2)C(C)(C)C)C3=CC4=NC=CN=C4C=C3
# In short: as §1
# Nexturastat A = compound: CCCCN(Cc1ccc(C(=O)NO)cc1)C(=O)Nc1ccccc1 [Nexturastat A]
# In short: as §1
# vemurafenib = compound: CCCS(=O)(=O)Nc1ccc(F)c(C(=O)c2c[nH]c3ncc(-c4ccc(Cl)cc4)cc23)c1F [vemurafenib]
# In short: as §1
# [5] = compound: CCCS(=O)(=O)Nc1ccc(F)c(C(=O)c2c[nH]c3ncc(Cl)cc23)c1F
# In short: as §1
# [6] = compound: CCCc1cc(C)[nH]c(=O)c1CNC(=O)c1cc(-c2ccnc(N3CCN(C)CC3)c2)cc2c1cnn2C(C)C
# In short: as §1
# givinostat = compound: CCN(CC)Cc1ccc2cc(COC(=O)Nc3ccc(C(=O)NO)cc3)ccc2c1 [givinostat]
# In short: as §1
# barasertib = compound: CCN(CCCOc1ccc2c(Nc3cc(CC(=O)Nc4cccc(F)c4)[nH]n3)ncnc2c1)CCOP(=O)(O)O [barasertib]
# In short: as §1
# [7] = compound: CC[C@@H]1C(=O)N(C)c2cnc(Nc3ccc(C(=O)NC4CCN(C)CC4)cc3OC)nc2N1C1CCCC1
# In short: as §1
# volasertib = compound: CC[C@@H]1C(=O)N(C)c2cnc(Nc3ccc(C(=O)N[C@H]4CC[C@H](N5CCN(CC6CC6)CC5)CC4)cc3OC)nc2N1C(C)C [volasertib]
# In short: as §1
# [8] = compound: CC[C@H](C)N1C=C(C2=C(C=C(C=C21)C3=CN=C(C=C3)N4CCNCC4)C(=O)NCC5=C(C=C(NC5=O)C)C)C
# In short: as §1
# epoxomicin = compound: CC[C@H](C)[C@@H](C(=O)N[C@@H]([C@@H](C)O)C(=O)N[C@@H](CC(C)C)C(=O)[C@]1(CO1)C)NC(=O)[C@H]([C@@H](C)CC)N(C)C(=O)C [epoxomicin]
# In short: as §1
# [9] = compound: CCn1c(C(=O)N(C2CC2)C2CC2)cc2c3c(ncn3C)c(Nc3cc(C)n(C)n3)nc21
# In short: as §1
# [10] = compound: CCn1cc(-c2ccnc3[nH]c(-c4cccc(CN(C)C)c4)cc23)c(-c2ccc(NC(=O)N(C)C)cc2)n1
# In short: as §1
# [11] = compound: CN(C)CC(=O)Nc1ccc2[nH]c(=O)c3ccccc3c2c1
# In short: as §1
# rosiglitazone = compound: CN(CCOC1=CC=C(C=C1)C[C@H]2C(=O)NC(=O)S2)C3=CC=CC=N3 (racemic) [rosiglitazone]
# In short: as §1
# [12] = compound: CN1C2=C(C3=C1C(=O)N(N=C3)CC4=CC(=CC=C4)N)SC(=C2)S(=O)C
# In short: as §1
# [13] = compound: CN1CCC(CNc2ccc3ncc(-c4cccc(OC(F)(F)F)c4)n3n2)CC1
# In short: as §1
# UniProt Q8NE86, sequence (Q8NE86 whole entry, looked up): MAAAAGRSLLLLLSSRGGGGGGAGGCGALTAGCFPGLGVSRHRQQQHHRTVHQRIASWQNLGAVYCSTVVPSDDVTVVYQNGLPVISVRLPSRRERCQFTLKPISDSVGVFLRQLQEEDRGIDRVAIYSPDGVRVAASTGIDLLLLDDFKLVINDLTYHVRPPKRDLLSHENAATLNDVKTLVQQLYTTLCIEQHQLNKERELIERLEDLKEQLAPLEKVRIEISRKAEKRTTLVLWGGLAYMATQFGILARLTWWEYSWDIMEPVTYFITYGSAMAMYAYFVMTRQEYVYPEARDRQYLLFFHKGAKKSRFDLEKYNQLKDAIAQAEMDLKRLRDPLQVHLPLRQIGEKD
# UniProt Q8NC54, sequence (Q8NC54 whole entry, looked up): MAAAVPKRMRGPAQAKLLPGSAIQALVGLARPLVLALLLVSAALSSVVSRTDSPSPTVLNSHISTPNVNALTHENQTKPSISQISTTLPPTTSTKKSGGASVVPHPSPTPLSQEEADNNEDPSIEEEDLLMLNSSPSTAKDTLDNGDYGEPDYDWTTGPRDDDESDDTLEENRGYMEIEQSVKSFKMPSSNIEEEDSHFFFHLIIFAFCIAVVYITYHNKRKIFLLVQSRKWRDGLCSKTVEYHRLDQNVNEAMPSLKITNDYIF
# UniProt Q68DH5, sequence (Q68DH5 whole entry, looked up): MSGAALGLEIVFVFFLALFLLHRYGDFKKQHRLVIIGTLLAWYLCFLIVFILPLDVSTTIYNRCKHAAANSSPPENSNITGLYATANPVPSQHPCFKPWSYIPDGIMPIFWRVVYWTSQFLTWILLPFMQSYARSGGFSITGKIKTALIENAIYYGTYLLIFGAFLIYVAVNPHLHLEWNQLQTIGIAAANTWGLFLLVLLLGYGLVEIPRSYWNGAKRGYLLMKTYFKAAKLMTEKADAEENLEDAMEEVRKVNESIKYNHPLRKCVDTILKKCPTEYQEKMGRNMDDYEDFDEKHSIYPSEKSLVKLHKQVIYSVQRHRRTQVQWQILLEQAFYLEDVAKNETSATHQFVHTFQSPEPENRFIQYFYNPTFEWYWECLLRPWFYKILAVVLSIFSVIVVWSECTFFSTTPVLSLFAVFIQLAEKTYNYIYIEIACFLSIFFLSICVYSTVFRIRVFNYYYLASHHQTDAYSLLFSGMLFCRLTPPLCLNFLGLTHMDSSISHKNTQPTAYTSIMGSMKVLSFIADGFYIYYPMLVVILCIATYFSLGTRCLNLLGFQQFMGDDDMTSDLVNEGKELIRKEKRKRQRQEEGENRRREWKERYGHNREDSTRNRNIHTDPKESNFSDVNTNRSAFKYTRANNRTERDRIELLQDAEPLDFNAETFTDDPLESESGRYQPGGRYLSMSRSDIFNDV
# UniProt Q32MZ4, sequence (Q32MZ4 whole entry, looked up): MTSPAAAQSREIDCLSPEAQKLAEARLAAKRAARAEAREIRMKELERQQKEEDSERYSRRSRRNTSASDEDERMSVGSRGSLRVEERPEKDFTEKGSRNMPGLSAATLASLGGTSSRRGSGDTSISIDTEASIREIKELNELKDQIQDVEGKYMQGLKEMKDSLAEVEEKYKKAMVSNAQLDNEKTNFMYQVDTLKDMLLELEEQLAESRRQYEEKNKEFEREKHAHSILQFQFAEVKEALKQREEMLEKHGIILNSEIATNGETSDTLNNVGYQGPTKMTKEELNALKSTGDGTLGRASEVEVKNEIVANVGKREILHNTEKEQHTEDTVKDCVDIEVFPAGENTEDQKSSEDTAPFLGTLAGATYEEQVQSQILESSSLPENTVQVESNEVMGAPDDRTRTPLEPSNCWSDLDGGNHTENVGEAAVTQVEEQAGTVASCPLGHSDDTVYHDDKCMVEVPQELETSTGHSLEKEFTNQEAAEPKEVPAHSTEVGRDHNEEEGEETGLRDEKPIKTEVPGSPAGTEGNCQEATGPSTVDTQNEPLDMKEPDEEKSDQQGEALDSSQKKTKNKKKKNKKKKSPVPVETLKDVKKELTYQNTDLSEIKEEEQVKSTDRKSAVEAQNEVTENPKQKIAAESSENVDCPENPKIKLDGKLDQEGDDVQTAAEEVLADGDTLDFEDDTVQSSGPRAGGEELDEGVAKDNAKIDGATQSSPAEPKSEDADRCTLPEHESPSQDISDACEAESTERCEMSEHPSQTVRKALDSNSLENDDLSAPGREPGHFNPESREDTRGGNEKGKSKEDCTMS
# UniProt Q9NWZ3, sequence (Q9NWZ3 whole entry, looked up): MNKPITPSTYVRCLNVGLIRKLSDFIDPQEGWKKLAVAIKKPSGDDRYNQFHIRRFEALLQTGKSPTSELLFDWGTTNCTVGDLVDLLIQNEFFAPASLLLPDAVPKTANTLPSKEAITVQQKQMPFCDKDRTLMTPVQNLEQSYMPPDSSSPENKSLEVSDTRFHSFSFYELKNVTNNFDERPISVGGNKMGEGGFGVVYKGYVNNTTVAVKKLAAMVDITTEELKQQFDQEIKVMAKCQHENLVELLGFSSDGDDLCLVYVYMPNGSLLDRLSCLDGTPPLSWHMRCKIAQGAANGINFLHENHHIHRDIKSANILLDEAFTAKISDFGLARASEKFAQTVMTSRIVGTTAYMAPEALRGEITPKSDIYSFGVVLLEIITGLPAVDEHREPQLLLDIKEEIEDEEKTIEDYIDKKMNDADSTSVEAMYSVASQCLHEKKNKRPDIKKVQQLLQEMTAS
# UniProt Q4G0J3, sequence (Q4G0J3 whole entry, looked up): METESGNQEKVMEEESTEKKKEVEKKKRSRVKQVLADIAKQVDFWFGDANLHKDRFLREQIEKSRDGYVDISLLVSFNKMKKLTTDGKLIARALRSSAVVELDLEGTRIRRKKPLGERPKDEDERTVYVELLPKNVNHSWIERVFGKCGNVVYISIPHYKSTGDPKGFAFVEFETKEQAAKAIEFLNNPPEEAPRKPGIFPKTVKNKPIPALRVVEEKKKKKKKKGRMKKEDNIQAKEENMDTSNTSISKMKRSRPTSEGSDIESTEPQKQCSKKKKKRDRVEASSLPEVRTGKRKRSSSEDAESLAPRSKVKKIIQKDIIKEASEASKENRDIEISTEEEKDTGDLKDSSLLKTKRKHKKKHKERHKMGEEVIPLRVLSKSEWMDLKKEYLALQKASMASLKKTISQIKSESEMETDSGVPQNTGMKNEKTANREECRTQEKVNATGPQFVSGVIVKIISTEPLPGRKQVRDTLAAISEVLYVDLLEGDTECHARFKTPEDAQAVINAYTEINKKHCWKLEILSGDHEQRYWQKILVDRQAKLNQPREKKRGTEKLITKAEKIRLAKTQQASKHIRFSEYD
# UniProt Q8WV07, sequence (Q8WV07 whole entry, looked up): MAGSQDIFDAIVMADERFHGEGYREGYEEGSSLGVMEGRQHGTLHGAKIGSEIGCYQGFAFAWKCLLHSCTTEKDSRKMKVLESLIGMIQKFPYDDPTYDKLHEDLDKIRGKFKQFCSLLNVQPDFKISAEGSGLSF
# UniProt P33947, sequence (P33947 whole entry, looked up): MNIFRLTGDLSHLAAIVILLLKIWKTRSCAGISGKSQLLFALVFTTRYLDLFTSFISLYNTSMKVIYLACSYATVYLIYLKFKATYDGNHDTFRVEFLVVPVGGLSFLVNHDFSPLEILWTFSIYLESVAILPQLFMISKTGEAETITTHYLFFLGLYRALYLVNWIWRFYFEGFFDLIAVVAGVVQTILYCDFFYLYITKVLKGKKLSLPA
# UniProt Q92615, sequence (Q92615 whole entry, looked up): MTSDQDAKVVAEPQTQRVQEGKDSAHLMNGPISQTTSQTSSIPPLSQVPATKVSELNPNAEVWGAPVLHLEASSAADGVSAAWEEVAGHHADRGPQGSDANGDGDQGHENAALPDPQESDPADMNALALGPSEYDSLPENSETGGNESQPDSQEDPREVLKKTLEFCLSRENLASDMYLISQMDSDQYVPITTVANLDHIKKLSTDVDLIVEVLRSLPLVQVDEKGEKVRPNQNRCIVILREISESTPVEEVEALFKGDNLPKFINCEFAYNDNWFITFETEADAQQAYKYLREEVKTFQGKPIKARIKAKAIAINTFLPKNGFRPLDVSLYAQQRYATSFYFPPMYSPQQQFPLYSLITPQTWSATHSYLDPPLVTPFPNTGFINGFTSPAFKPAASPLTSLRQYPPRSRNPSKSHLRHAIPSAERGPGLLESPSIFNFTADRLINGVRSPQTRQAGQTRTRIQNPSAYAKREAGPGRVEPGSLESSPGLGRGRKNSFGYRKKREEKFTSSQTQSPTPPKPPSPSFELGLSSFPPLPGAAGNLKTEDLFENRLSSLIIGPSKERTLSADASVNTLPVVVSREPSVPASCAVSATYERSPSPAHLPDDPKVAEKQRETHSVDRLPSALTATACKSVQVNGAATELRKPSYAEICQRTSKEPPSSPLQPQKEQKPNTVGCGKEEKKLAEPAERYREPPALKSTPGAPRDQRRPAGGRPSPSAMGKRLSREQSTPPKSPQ
# UniProt Q9BPX6, sequence (Q9BPX6 whole entry, looked up): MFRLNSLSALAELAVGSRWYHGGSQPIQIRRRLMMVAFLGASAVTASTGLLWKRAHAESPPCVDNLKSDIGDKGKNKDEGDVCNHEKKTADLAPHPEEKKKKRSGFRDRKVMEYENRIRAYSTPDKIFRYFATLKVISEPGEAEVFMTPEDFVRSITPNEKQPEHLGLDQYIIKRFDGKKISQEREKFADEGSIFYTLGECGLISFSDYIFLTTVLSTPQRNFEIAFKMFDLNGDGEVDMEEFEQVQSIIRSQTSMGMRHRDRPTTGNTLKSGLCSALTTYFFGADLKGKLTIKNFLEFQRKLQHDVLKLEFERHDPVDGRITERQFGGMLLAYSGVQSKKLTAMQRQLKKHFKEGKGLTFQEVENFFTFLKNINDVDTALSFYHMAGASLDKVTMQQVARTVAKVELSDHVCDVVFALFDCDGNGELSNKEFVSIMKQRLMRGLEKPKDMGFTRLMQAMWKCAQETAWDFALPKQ
# UniProt Q13257, sequence (Q13257 whole entry, looked up): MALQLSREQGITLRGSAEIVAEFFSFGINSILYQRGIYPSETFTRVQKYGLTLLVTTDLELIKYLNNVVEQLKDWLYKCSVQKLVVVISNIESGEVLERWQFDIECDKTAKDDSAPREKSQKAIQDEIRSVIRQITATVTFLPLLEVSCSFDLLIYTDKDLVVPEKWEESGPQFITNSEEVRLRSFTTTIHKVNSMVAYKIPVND
Target,log2 fold change [1],log2 fold change [2],log2 fold change [3],log2 fold change [4],log2 fold change (Nexturastat A),log2 fold change (vemurafenib),log2 fold change [5],log2 fold change [6],log2 fold change (givinostat),log2 fold change (barasertib),log2 fold change [7],log2 fold change (volasertib),log2 fold change [8],log2 fold change (epoxomicin),log2 fold change [9],log2 fold change [10],log2 fold change [11],log2 fold change (rosiglitazone),log2 fold change [12],log2 fold change [13]
KCTD10 (UniProt Q9H3F6),-0.055,0.022,-0.025,0.017,0.051,-0.013,-0.029,0.024,0.025,0.021,0.046,0.022,0.055,-0.019,0,-0.01,0.023,0.04,0.003,0.257 (active)
LRRFIP1 (UniProt Q32MZ4),-0.024,0.003,-0.012,-0.01,0.005,-0.019,-0.027,-0.002,0.014,0.004,0.06,0.099,-0.075,-0.019,0.019,0.028,-0.004,-0.007,0.011,0.013
IRAK4 (UniProt Q9NWZ3),0.006,-0.039,0,0.03,0.009,0.041,0.068,-0.003,0.062,0.024,-0.138,-0.299,0.048,0.038,-0.092,-0.033,0.061,0.042,0.029,0.013
MCU (UniProt Q8NE86),0,0.051,0.094,0.002,0.002,0.026,0.022,-0.075,0.013,0.014,-0.147,-0.249 (active),0.014,0.075,-0.082,-0.048,0.011,0.034,-0.045,-0.23 (active)
LTO1 (UniProt Q8WV07),0.021,-0.042,-0.021,-0.009,0.245,0.101,0.027,0,-0.121,-0.04,-0.018,0.322,0.058,0.063,-0.008,-0.029,-0.312 (active),0.013,-0.105,0.035
MAP3K20 (UniProt Q9NYL2),-0.448 (active),-0.098,-0.014,0.03,0.062,-0.254,-0.163,0.022,-0.089,-0.02,0.038,-0.026,0.08,0.008,0.011,-0.016,-0.02,0.035,0.126,-0.12
MICU1 isoform 3 (UniProt Q9BPX6),-0.002,0.052,-0.003,-0.028,0.117,-0.049,0.042,-0.001,0,0.012,-0.113,-0.281,0.031,0.026,-0.009,0.008,0.006,-0.01,0.077,-0.369 (active)
MAIP1 (UniProt Q8WWC4),-0.022,-0.005,0.083,0.088,-0.033,0.034,0.057,-0.034,0.001,-0.002,-0.086,-0.098,-0.023,-0.068,0.034,-0.015,0.026,-0.001,-0.052,-0.396 (active)
LARP4B (UniProt Q92615),0.055,0.032,0.016,0.001,0.127,0.016,0.022,0.05,0.061,-0.025,0.025,-0.15,0.061,-0.037,-0.052,0.073,0.034,-0.02,0.096,-0.218
JMJD6 isoform 3 (UniProt Q6NYC1),0.055,-0.085,0.092,0.024,-0.147,0.002,0.049,0.071,-0.095,-0.007,-0.044,-0.306 (active),-0.012,-0.015,-0.037,-0.009,-0.006,0.031,0.006,-0.09
KDELR2 (UniProt P33947),0.058,0.099,0.064,-0.094,-0.13,-0.079,-0.054,-0.128,-0.064,0.036,0.033,-0.18,-0.089,-0.02,-0.031,-0.016,-0.125,0.017,-0.063,0.255
MIEF1 (UniProt L0R8F8),-0.007,0.003,0.019,-0.026,0.092,0.079,0.102,-0.001,0.006,0.003,-0.028,-0.076,-0.106,0.022,0.017,-0.065,-0.018,-0.019,-0.028,-0.021
LARP7 isoform 3 (UniProt Q4G0J3),-0.011,0.054,-0.03,-0.053,0.016,0.027,0.045,0.004,-0.03,0,-0.047,-0.155,0.051,-0.081,0.034,-0.032,0.064,0.003,0.014,-0.075
MAD2L1 (UniProt Q13257),0.019,-0.035,-0.003,0.031,-0.103,0.028,0.031,-0.129,0.02,0.018,-0.058,-0.381 (active),0.016,-0.045,0,-0.038,0.002,0.052,-0.081,-0.166
LMBRD2 (UniProt Q68DH5),-0.038,0.016,0.043,0,0.019,-0.052,-0.03,0.038,0.043,0.011,-0.063,-0.042,-0.012,0.081,-0.007,-0.018,0.002,-0.023,-0.008,-0.362 (active)
KCT2 (UniProt Q8NC54),0.104,0.007,0.006,0.017,-0.102,-0.013,-0.011,-0.008,-0.108,-0.025,-0.312,-0.076,-0.006,-0.063,0.089,-0.03,0.064,0.009,-0.051,-0.037
